Source: PubChem BioAssay AID652097 (National Center for Advancing Translational Sciences (NCATS), 2013)
Active and inactive are the calls of the source.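 Rule for the calls: active = microscopy shows reduced glucosylceramide buildup in Gaucher patient macrophages after treatment; inactive = no reduction in glucosylceramide buildup seen.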

Test: Extended Characterization of Activators of N370S glucocerebrosidase as a Potential Chaperone Treatment of Gaucher Disease: GC accumulation
Details: N370S Gaucher macrophages, immunofluorescence microscopy
Text: Glucocerebrosidase (GCase) catalyzes the hydrolysis of beta-glucocerebroside (GC) to glucose and ceramide in lysosomes. Mutations in the glucocerebrosidase gene result in Gaucher disease, an autosomal recessive lysosomal storage disorder. Many of the mutations encountered in patients with Gaucher disease are missense alterations that may cause misfolding, decreased stability and/or mistrafficking of this lysosomal protein. […] These inhibitors include iminosugar analogs and other inhibitors that were discovered as part of previous work. However, the enhancement of enzyme activity by the chaperone action of an enzyme inhibitor must be balanced against the direct inhibition of the enzyme. […] In this extended characterization of our probe, we have further characterized the activity of probes in relevant models of Gaucher disease. This assay attempts to quantitate translocated glucocerebrosidase protein in patient-derived macrophages following extended compound incubation. NIH Chemical Genomics Center [NCGC] NIH Molecular Libraries Probe Production Centers Network [MLPCN] MLPCN Grant: MH086442 Assay Submitter (PI): Ellen Sidransky, NHGRI
Macrophages derived from N370S/N370S Gaucher patients and a control were seeded in Lab-Tek 4 chamber slides (Fisher Scientific, Pittsburgh, PA). After compound treatment, cells were fixed in 3% paraformaldehyde. […]

SMILES	outcome
C#Cc1ccc(NC(=O)c2cnn3c(C)cc(C)nc23)cc1	active; decreased
